# PubChem BioAssay AID1159580 (chemical genetic matrix, 2015)
# Out of some 5,500 compounds screened, about 2,000 (36%) were called active. Roughly 18% stayed inconclusive and do not appear here. The list shows a part of the results. Unmarked numbers belong to inactive results. Rule as the data show it: active = normalized growth mostly below about 0.91 (no sharp cut-off); inconclusive = no clear call, values can overlap the other calls; inactive = mostly above about 0.92.
# Assay: chemical genetic growth profiling, strain panel (AID 1159580);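 also: tested at 20 µM; growth read once vehicle control cultures reached saturation at 30 °C; 1 = growth at the plate median or of vehicle wells; lower values mean less growth of the strain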
# Conditions: S. cerevisiae deletion strains, growth OD
# [1] = locus YAR019C, strain CDC15, stronger effect = lower value
# [2] = locus YBL105C, strain PKC1, stronger effect = lower value
# [3] = locus YBR135W, strain CKS1, stronger effect = lower value
# [4] = locus YBR136W, strain MEC1, stronger effect = lower value
# [5] = locus YBR160W, strain CDC28, stronger effect = lower value
# [6] = locus YDL017W, strain CDC7, stronger effect = lower value
# [7] = locus YDL028C, strain MPS1, stronger effect = lower value
# [8] = locus YDL101C, strain DUN1, stronger effect = lower value
# [9] = locus YDL108W, strain KIN28, stronger effect = lower value
# [10] = locus YDL132W, strain cdc53, stronger effect = lower value
# [11] = locus YDL214C, strain PRR2, stronger effect = lower value
# [12] = locus YDR052C, strain DBF4, stronger effect = lower value
# [13] = locus YDR054C, strain cdc34, stronger effect = lower value
# [14] = locus YDR477W, strain SNF1, stronger effect = lower value
# [15] = locus YER123W, strain YCK3, stronger effect = lower value
# [16] = locus YER133W, strain GLC7, stronger effect = lower value
# [17] = locus YFL009W, strain cdc4, stronger effect = lower value
# [18] = locus YFL029C, strain CAK1, stronger effect = lower value
# [19] = locus YFR003C, strain YPI1, stronger effect = lower value
# [20] = locus YFR019W, strain FAB1, stronger effect = lower value
# [21] = locus YFR028C, strain CDC14, stronger effect = lower value
# [22] = locus YGR040W, strain KSS1, stronger effect = lower value
# [23] = locus YGR052W, strain FMP48, stronger effect = lower value
# [24] = locus YGR092W, strain DBF2, stronger effect = lower value
# [25] = locus YHR030C, strain SLT2, stronger effect = lower value
# [26] = locus YHR079C, strain IRE1, stronger effect = lower value
# [27] = locus YHR082C, strain KSP1, stronger effect = lower value
# [28] = locus YHR205W, strain SCH9, stronger effect = lower value
# [29] = locus YIL147C, strain SLN1, stronger effect = lower value
# [30] = locus YJL095W, strain BCK1, stronger effect = lower value
# [31] = locus YJL128C, strain PBS2, stronger effect = lower value
# [32] = locus YJL157C, strain FAR1, stronger effect = lower value
# [33] = locus YJR016C, strain ILV3, stronger effect = lower value
# [34] = locus YJR066W, strain TOR1 (second series), stronger effect = lower value
# [35] = locus YJR066W, strain TOR1, stronger effect = lower value
# [36] = locus YKL048C, strain ELM1, stronger effect = lower value
# [37] = locus YKL067W, strain YNK1, stronger effect = lower value
# [38] = locus YKL101W, strain HSL1, stronger effect = lower value
# [39] = locus YKL193C, strain SDS22, stronger effect = lower value
# [40] = locus YKL203C, strain TOR2, stronger effect = lower value
# [41] = locus YLR113W, strain HOG1, stronger effect = lower value
# [42] = locus YLR133W, strain CKI1, stronger effect = lower value
# [43] = locus YLR403W, strain SFP1, stronger effect = lower value
# [44] = locus YML070W, strain DAK1, stronger effect = lower value
# [45] = locus YMR001C, strain CDC5, stronger effect = lower value
# [46] = locus YMR205C, strain PFK2 (second series), stronger effect = lower value
# [47] = locus YMR277W, strain FCP1, stronger effect = lower value
# [48] = locus YNL006W, strain LST8, stronger effect = lower value
# [49] = locus YNL020C, strain ARK1, stronger effect = lower value
# [50] = locus YNL161W, strain CBK1, stronger effect = lower value
# [51] = locus YNL183C, strain NPR1, stronger effect = lower value
# [52] = locus YNL207W, strain RIO2, stronger effect = lower value
# [53] = locus YNL222W, strain SSU72, stronger effect = lower value
# [54] = locus YNL307C, strain MCK1 (second series), stronger effect = lower value
# [55] = locus YOL078W, strain AVO1, stronger effect = lower value
# [56] = locus YOL136C, strain PFK27, stronger effect = lower value
# [57] = locus YOR061W, strain CKA2, stronger effect = lower value
# [58] = locus YOR119C, strain RIO1, stronger effect = lower value
# [59] = locus YOR231W, strain MKK1, stronger effect = lower value
# [60] = locus YOR329C, strain SCD5, stronger effect = lower value
# [61] = locus YPL031C, strain PHO85, stronger effect = lower value
# [62] = locus YPL153C, strain RAD53, stronger effect = lower value
# [63] = locus YPL204W, strain HRR25, stronger effect = lower value
# [64] = locus YPL209C, strain IPL1, stronger effect = lower value
# [65] = locus YPL256C, strain CLN2, stronger effect = lower value
# [66] = locus YPR025C, strain CCL1, stronger effect = lower value
# [67] = locus YPR106W, strain ISR1, stronger effect = lower value
# [68] = locus YPR111W, strain DBF20, stronger effect = lower value
# [69] = strain NNK1, stronger effect = lower value
# [70] = strain TSCII, stronger effect = lower value
smiles,measurement,setting,value
C=CCOc1ccc(/C=C/[N+](=O)[O-])cc1,normalized growth,[1],0.0985 (active)
same,normalized growth,[2],0.0881 (active)
same,normalized growth,[3],0.0822 (active)
same,normalized growth,[4],0.095 (active)
same,normalized growth,[5],0.0851 (active)
same,normalized growth,[6],0.0853 (active)
same,normalized growth,[7],0.0971 (active)
same,normalized growth,[8],0.108 (active)
same,normalized growth,[9],0.1 (active)
same,normalized growth,[10],0.0933 (active)
same,normalized growth,[11],0.0888 (active)
same,normalized growth,[12],0.0837 (active)
same,normalized growth,[13],0.0953 (active)
same,normalized growth,[14],0.104 (active)
same,normalized growth,[15],0.105 (active)
same,normalized growth,[16],0.096 (active)
same,normalized growth,[17],0.0895 (active)
same,normalized growth,[18],0.094 (active)
same,normalized growth,[19],0.0875 (active)
same,normalized growth,[20],0.0967 (active)
same,normalized growth,[21],0.0822 (active)
same,normalized growth,[22],0.0972 (active)
same,normalized growth,[23],0.116 (active)
same,normalized growth,[24],0.106 (active)
same,normalized growth,[25],0.12 (active)
same,normalized growth,[26],0.118 (active)
same,normalized growth,[27],0.124 (active)
same,normalized growth,[28],0.00436 (active)
same,normalized growth,[29],0.116 (active)
same,normalized growth,[30],0.124 (active)
same,normalized growth,[31],0.154 (active)
same,normalized growth,[32],0.0842 (active)
same,normalized growth,[33],0.0828 (active)
same,normalized growth,[34],0.0922 (active)
same,normalized growth,[35],0.118 (active)
same,normalized growth,[36],0.107 (active)
same,normalized growth,[37],0.0924 (active)
same,normalized growth,[38],0.0997 (active)
same,normalized growth,[39],0.0826 (active)
same,normalized growth,[40],0.104 (active)
same,normalized growth,[41],0.147 (active)
same,normalized growth,[42],0.102 (active)
same,normalized growth,[43],-0.00907 (active)
same,normalized growth,[44],0.0908 (active)
same,normalized growth,[45],0.0861 (active)
same,normalized growth,[46],0.095 (active)
same,normalized growth,[47],0.0876 (active)
same,normalized growth,[48],0.0846 (active)
same,normalized growth,[49],0.0937 (active)
same,normalized growth,[50],0.0814 (active)
same,normalized growth,[51],0.127 (active)
same,normalized growth,[52],0.0904 (active)
same,normalized growth,[53],0.0824 (active)
same,normalized growth,[54],0.102 (active)
same,normalized growth,[55],0.083 (active)
same,normalized growth,[56],0.0949 (active)
same,normalized growth,[57],0.0943 (active)
same,normalized growth,[58],0.112 (active)
same,normalized growth,[59],0.109 (active)
same,normalized growth,[60],0.0843 (active)
same,normalized growth,[61],0.102 (active)
same,normalized growth,[62],0.0983 (active)
same,normalized growth,[63],0.0984 (active)
same,normalized growth,[64],0.0828 (active)
same,normalized growth,[65],0.134 (active)
same,normalized growth,[66],0.0851 (active)
same,normalized growth,[67],0.0928 (active)
same,normalized growth,[68],0.154 (active)
same,normalized growth,[69],0.1 (active)
same,normalized growth,[70],0.0928 (active)
CC(=O)Nc1ccc(/C=C/[N+](=O)[O-])cc1,normalized growth,[1],0.977
same,normalized growth,[2],0.972
same,normalized growth,[3],0.976
same,normalized growth,[4],0.964
same,normalized growth,[5],0.98
same,normalized growth,[6],0.98
same,normalized growth,[7],0.973
same,normalized growth,[8],0.994
same,normalized growth,[9],0.972
same,normalized growth,[10],0.975
same,normalized growth,[11],0.857
same,normalized growth,[12],0.98
same,normalized growth,[13],0.974
same,normalized growth,"locus YDR226W, strain ADK1, stronger effect = lower value",0.975
same,normalized growth,[14],0.809
same,normalized growth,[15],0.679
same,normalized growth,[16],0.806
same,normalized growth,[17],0.974
same,normalized growth,[18],0.962
same,normalized growth,[19],0.982
same,normalized growth,[20],0.629 (active)
same,normalized growth,[21],0.972
same,normalized growth,[22],0.807
same,normalized growth,[23],0.843
same,normalized growth,[24],0.816
same,normalized growth,[25],0.697 (active)
same,normalized growth,[26],0.809
same,normalized growth,[27],0.804
same,normalized growth,[28],0.723
same,normalized growth,[29],0.97
same,normalized growth,[30],0.78
same,normalized growth,[31],0.969
same,normalized growth,[32],0.844
same,normalized growth,[33],0.981
same,normalized growth,[34],0.732
same,normalized growth,[35],0.684
same,normalized growth,[36],0.864
same,normalized growth,[37],0.852
same,normalized growth,[38],0.795
same,normalized growth,[39],0.977
same,normalized growth,[40],0.852
same,normalized growth,[41],0.628 (active)
same,normalized growth,[42],0.861
same,normalized growth,[43],0.818
same,normalized growth,[44],0.804
same,normalized growth,[45],0.971
same,normalized growth,[46],0.868
same,normalized growth,[47],0.976
same,normalized growth,[48],0.996
same,normalized growth,[49],0.88
same,normalized growth,[50],0.973
same,normalized growth,[51],0.782
same,normalized growth,[52],0.978
same,normalized growth,[53],0.975
same,normalized growth,[54],0.78
same,normalized growth,[55],0.97
same,normalized growth,[56],0.829
same,normalized growth,[57],0.882
same,normalized growth,[58],0.855
same,normalized growth,[59],0.786
same,normalized growth,[60],0.985
same,normalized growth,[61],0.794
same,normalized growth,[62],0.776
same,normalized growth,[63],0.791
same,normalized growth,[64],0.98
same,normalized growth,[65],0.642 (active)
same,normalized growth,[66],0.982
same,normalized growth,[67],0.988
same,normalized growth,[68],0.984
same,normalized growth,[69],0.999
same,normalized growth,[70],0.969
